For 26 compounds, growth results are on record in PubChem BioAssay (NCI).

The structures appear in SMILES notation. This is part of a sample that, as a whole, favours compounds with a hit. Of some 83,000 tested, about 20% had one in any assay.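 Interpretation: 100, growth as untreated; towards 0, rising growth inhibition; 0, no net growth; 0 to -100, cell death. Compounds scoring below 10 were considered active.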 Unmarked numbers belong to inactive results. Active and inactive are the calls of the source.

The test system of this assay is ACHN renal. The assay is described as follows: NCI-60 one-dose screen, 48 h (100 = growth as untreated, 0 = no growth, -100 = all killed). The conditions noted are these: 10 µM unless noted.
`COC1NC(Cl)=C(C#N)C(C#N)(C#N)C1(C)C` (stereo unspecified): the growth is 105%. The figure for `COc1ccccc1C(=O)Nc1cccc(-c2cc(=O)c3c(OC)c(OC)c(OC)cc3o2)c1` is 43%; for `C=C(NC(=O)[C@H](C(C)C)N(C)c1cccc2[nH]ccc12)C(=O)OC` it is 101%; for `Cc1nc2c(nnn2-c2ccccc2)c2nc(-c3ccccc3)oc(=O)c12` it is 105%. Under `CCCCCCCCCC[N+](C)(C)C` stands 24.9%. As to `CCOC(=O)c1ccc2n1CCCc1cnc(NC(C)=O)nc1-2`, the growth is 99.3%. As to `O=S(=O)(O)c1ccc2c(c1)Sc1cc(S(=O)(=O)O)ccc1O2`, the growth is 112%. The figure for `COc1cc(/C=C/C(=O)c2ccc(F)cc2)ccc1OCCCCOc1cc2c(cc1OC)C(=O)N1CCCC1C=N2` (stereo unspecified) is -85.9% (active).

Turning to `COC(=O)C(C)[C@H]1CC[C@@H]2[C@]1(C)CC=C1[C@]23C=C[C@]2(C[C@@H](OC(C)=O)CC[C@]12C)C(C(=O)OC)C3C(=O)OC` (stereo partly specified), the growth is 112%.

As for `COc1ccc2cnc(N)c(C#Cc3cc(C(=O)Nc4ccc(CN5CCN(C)CC5)c(C(F)(F)F)c4)cnc3C)c2c1`, the growth is -43.2% (active). The figure for `COc1cccc2c1nc1cccc(OC)c1[n+]2[O-]` is 2.52% (active). The figure for `O=C1/C(=N\c2cc(=O)[nH]n2S(=O)(=O)c2ccccc2)Nc2ccccc21` is 94.7%; for `c1ccc(Nc2ccccn2)cc1` it is 106%.

Take `COc1ccc(OC)c(Cn2cc3c(c2)-c2oncc2CC3)c1`: the growth is 55.8%. On to `O=C1C(=O)c2ccccc2C(O)=C1CCCc1ccc(C2CCCC2)cc1`, for which the growth was 30.8%. Under `CCCOC(=O)c1c(C)n(C)c2scc[n+]12` stands 85.8%; under `COc1cc(-c2nc3c(c(C)nc4c3nnn4-c3ccccc3)c(=O)o2)cc(OC)c1OC`, 103%. For the compound `COC(=O)Nc1nc2ccc(C(=O)c3ccccc3N(C)C3COC3)cc2[nH]1`, the growth is 40.5%.

Consider `COc1cc(Cn2ccc3c2-c2oncc2CC3)cc(OC)c1`, for which the growth was 47.2%. Under `c1ccc(Nc2ncc3c(n2)-c2cccn2CC3)cc1` stands 74.4%.

With `N=c1c2c(=O)n3c(nc2nc2sc4ccc(Cl)cc4n12)-c1ccccc1Sc1ccccc1-3`, the growth was 14.7%. The figure for `NC(=O)CC(NC(=O)COc1ccc(Cl)cc1Cl)C(=O)O` (stereo unspecified) is 109%. Under `C=C(C)[C@@H]1CC[C@]2(COC(=O)c3ccccc3C(=O)O)CC[C@]3(C)[C@H](CC[C@@H]4[C@@]5(C)CCCNC(C)(C)[C@@H]5CC[C@]43C)[C@@H]12` stands 65%; under `C/C=C(/C)C(=O)OC1C=C(CO)C(=O)C(OC(=O)/C(C)=C\C)C1C(C)C` (stereo unspecified), -100% (active).

As to `CC(=O)OC1CC2C3CCC4C[C@@H](NC(=O)C=C(C)C)CC[C@]4(C)C3CC[C@]2(C)[C@H]1C(C)N(C)C` (stereo partly specified), the growth is 21.4%. For `CC(=O)/C(=C/c1ccc(-c2ccccc2)cc1)C(=O)c1ccccc1`, the growth was 88.3%.
